# According to PubChem BioAssay AID485364 (National Center for Advancing Translational Sciences (NCATS), 2010):
# The campaign covered roughly 360,000 compounds. About 11,000 (3.1%) were called active. Inconclusive results (about 4%) are left out. What follows is part of a selection rich in actives, with near analogues and random picks from the rest. Values without a mark were called inactive. Calls follow the shape of the dose curve; as a rule, active = well fitted inhibition curve with a large enough effect; inconclusive = small, poorly fitted or top-dose-only effect; inactive = no such curve, though single readings can be large or run the other way.
# Biological target: Schistosoma mansoni thioredoxin glutathione reductase (TGR) (UniProt Q962Y6)
# Test: qHTS Assay for the Inhibitors of Schistosoma Mansoni Peroxiredoxins; also: nearly all actives have a fitted effect of over 60% in size
# Conditions: purified TGR, DTNB reduction, TNB absorbance 405 nm; series mostly up to 114 µM; activity change, negative = inhibition: at the top concentration
# Summary of the method: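 First, TGR (20 nM dispensed) and NADPH were mixed with compound. Second, a 15 min room-temperature incubation followed. Third, further NADPH and then DTNB were added to start the reaction. Finally, TNB absorbance was monitored kinetically.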
# % is scaled to controls: 0 for no effect and ±100 for the full control effect; potency is read from the fitted curve at half-maximal effect.
SMILES,"activity change, negative = inhibition",Potency
O=C(CNC(=O)Cc1ccccc1)N=Nc1c(O)[nH]c2ccc(Br)cc12,-22.3%,
O=S(=O)(O)Oc1c[nH]c2ccccc12,,20 µM (active)
CC(OC(=O)CN1C(=O)COc2ccccc21)C(=O)NCc1ccc(F)cc1 (stereo not given),5.02%,
CN(C)CCCn1c(-c2ccc(Cl)cc2)csc1=Nc1ccccc1,9.1%,
O=C(c1cccc(Br)c1)N1CCN(Cc2cc(=O)n3nc(-c4ccccc4)sc3n2)CC1,12.5%,
CCCCN1C(=O)c2[nH]nc(-c3ccccc3O)c2C1c1cccc(OCc2ccccc2)c1 (stereo not given),10.1%,
Cc1c(C(=O)NCc2ccccc2Br)oc2ccc3c(c12)C(=O)CC(C)(C)O3,1.93%,
C#Cc1ccc([C@@H]2C=C(C(=O)O)O[C@H](OCCCCO)C2)cc1,,39.8 µM (active)
CCOC(=O)c1ccc(N2C(=O)c3n[nH]c(C)c3C2c2ccc(O)c(OC)c2)cc1 (stereo not given),,11.2 µM (active)
CCCCn1c(CNC(=O)C23CC4CC(CC(C4)C2)C3)nnc1SCC(=O)Nc1ccc(C)cc1,-6.55%,
O=C(Cn1c(=O)n(-c2ccc(F)cc2)c(=O)c2sc3ccccc3c21)NC1CCCC1,0.259%,
O=C(NNS(=O)(=O)Cc1ccccc1)c1ccc([N+](=O)[O-])cc1,1.83%,
CCc1cc(CNC(=O)CC2C(=O)NCCN2CC2CCCCC2)on1 (stereo not given),-29.1% [at 57.1 µM],
Cc1noc(/C=C/c2ccco2)c1S(=O)(=O)N1CCC(C(=O)N2CCc3ccccc32)CC1,,44.7 µM (active)
COC(=O)c1scc(-c2ccccc2)c1S(=O)(=O)Nc1ccccc1,20.7%,
CCOC(=O)c1c(-c2ccccc2)oc2cc(Br)c(O)c(C=O)c12,,15.8 µM (active)
O=C(CSc1oc(-c2ccc(F)cc2)nc1S(=O)(=O)c1ccc(Br)cc1)NC1CCCCC1,-5.14%,
COc1cccc(-c2n[nH]c3c2C(c2cccc(O)c2)N(C)C3=O)c1 (stereo not given),-2.88%,
CC1(C)CC(=O)C/C(=N\NC(=O)c2cccs2)C1,-31.1%,
COc1ccc(OC)c(C(C)NC(=S)Nc2ccc(S(=O)(=O)Nc3ncccn3)cc2)c1 (stereo not given),-24.2%,
COc1cccc(C(c2c(O)cc(C)n(Cc3ccco3)c2=O)N2CCN(c3ccccc3)CC2)c1 (stereo not given),,3.16 µM (active)
Cc1cccc(C(=O)Nc2ccc(C(=O)N/N=C/c3cccc(C)n3)cc2)c1,-5.22%,
Cc1cc(S(=O)(=O)Nc2ccc(C(=O)NCC(c3ccco3)N3CCCC3)cc2)ccc1F (stereo not given),-8.98%,
Cc1cc(N2CCOCC2)nc2ccc(NC(=S)N3CCN(Cc4ccccc4)CC3)cc12,0.208%,
CCOc1ccccc1NC(=O)Cn1nnc(C(=O)Nc2ccc(C)c(C)c2)c1N,-7.69%,

SMILES,"activity change, negative = inhibition",Potency
CCn1c2ccccc2c2cc(CN3CCN(Cc4cccc(Cl)c4)CC3)ccc21,-1.51%,
C=CCn1c(SCc2c(C)noc2C)nc2sc3c(c2c1=O)CCC(C)C3 (stereo not given),5.66%,
Fc1ccc(-c2ccc(-c3nn4c(-c5ccco5)nnc4s3)o2)cc1,,50.1 µM (active)
CS(=O)(=O)C1=NN2C(=N)/C(=C\c3ccc(OCCOc4ccccc4)cc3)C(=O)N=C2S1,-3.42%,
CCOc1ccc(CNC(=O)c2cc(-c3ccc(Cl)s3)nc3ccccc23)cc1,-1.13%,
O=C1N=c2ccccc2=C/C1=C\c1c(O)[nH]c(=S)[nH]c1=O,,10 µM (active)
CCN(C(=O)CSc1nnc(C)n2c1cc1occc12)c1ccccc1,-20%,
CCCOC(=O)c1c(NC(=O)c2cc3nc(-c4ccc(OC)cc4)cc(C(F)(F)F)n3n2)sc2c1CCCC2,53.4%,
Cc1cc(C)c(OCC(=O)N/N=C/c2ccco2)c(C)c1,3.94%,
CC1(C)CCSC(/C=C/c2ccccc2)=N1,,17.8 µM (active)
CCCCn1c(SCC(=O)N2CCCC2=O)nc2cc(S(N)(=O)=O)ccc21,-10.3%,
CCN1C(=O)[C@@H]2[C@@H](c3ccc(-c4ccc(OC)cc4)c(OC)c3)N3CCC[C@@]3(C(=O)OC)[C@@H]2C1=O,2.71%,
CCCCOC(=O)CSc1ncnc2sc3c(c12)CCC(C)C3 (stereo not given),0.934%,
Cc1cc(C)c(NC(=O)Cn2c(SCC(=O)NCc3ccccc3)nc3ccccc32)c(C)c1,-9.69%,
O=C(O)c1ccccc1NC(=O)c1ccccc1-c1ccccc1C(=O)O,-11.9%,
CCOC(=O)c1cc(C)nc(S(C)(=O)=O)c1C#N,,35.5 µM (active)
COc1ccc(-c2cn3nc(N4CCC(C(=O)Nc5cccc(C)c5C)CC4)sc3n2)cc1,1.06%,
COC(=O)c1ccccc1NC(=O)c1cncc(Br)c1,-12.6%,
CCCCC(CC)CNC(=O)C1CCN(S(=O)(=O)c2cccc3nsnc23)CC1 (stereo not given),-3.56%,
O=C(CCS(=O)(=O)c1ccccc1)Nc1nc2c(s1)CCCC2,,50.1 µM (active)
COc1cc(C(=O)Nc2ccc(OCc3cc(=O)n4ccc(C)cc4n3)cc2)cc(OC)c1OC,0.391%,
CC/C(O)=N\S(=O)(=O)c1ccc(N=NN(C)C)cc1,9.42%,
COc1ccc(CN2CCC(n3nccc3NC(=O)CCCc3ccccc3)CC2)cc1C,5.46%,
Cc1cc(NS(=O)(=O)c2ccc(NC(=O)c3cccnc3)cc2)nc(C)n1,-0.523%,
COc1cccc(-n2c(SCC(=O)c3c[nH]c4ccccc34)nc3ccccc3c2=O)c1,1.41%,
